Only some compounds are listed: those with a hit (about 4.2% of all), similar ones and a draw of the others.
hcDAF12 agonist: H. contortus DAF-12 activation, primary screen; HEK293 hcDAF-12 lit1-tk-luc reporter, luminescence; 0% DMSO, 100% Δ7-dafachronic acid; activation, % at 6.8 µM; actives 1.4% (n = 370,000);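 active = activation above the mean of all tested compounds plus 3 SD, cut at about 5.5% in these data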;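 note: 100% = response to 3 µM Δ7-dafachronic acid high control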
DAX1 StAR inh: inhibitors of DAX1 repression of SF-1 activated StAR promoter | actives 1.1% (n = 370,000) | inhibition, % at 6.8 µM | AID 652010 | HEK293T StAR-luciferase reporter, SF-1/DAX-1 repression relief;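 active = inhibition above the mean over all tested compounds plus 3 SD, cut at about 3.6% in these data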;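 note: 0% = DAX-1 cells with DMSO and 100% = cells lacking DAX-1 with DMSO; higher inhibition means more luminescence from relief of DAX-1 repression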
SMARCA2 activ: increases SMARCA2 function in MMTV reporter cells; MG213 cells, MMTV-luciferase reporter, dexamethasone, overnight; activation, % at 9.1 µM; actives 1% (n = 370,000); AID 652017; in the data active = activation above about 7.8%;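 note: 0% = vehicle wells and 100% = reference activator wells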
hgDAF12 agonist: hgDAF-12 agonism, primary luciferase screen. HEK293 GAL4-hgDAF12 UAS-luciferase reporter, agonist luminescence; normalized to butyrate control. activation, % at 6.8 µM. actives 1.8% (n = 370,000). AID 687014;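 active = activation above a cutoff set at the mean of all screened compounds plus 3 SD, cut at about 10% in these data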;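 note: 0% = DMSO wells and 100% = sodium butyrate wells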
ssDAF12 agonist: activators of S. stercoralis DAF-12 nuclear receptor | HEK293 ssDAF-12/GRIP1 lit1-tk-luc reporter, luminescence; % of 3 µM dafachronic acid response | activation, % at 6.8 µM | actives 1% (n = 370,000) | AID 652126;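 active = activation above the mean over all tested compounds plus 3 SD, cut at about 0.9% in these data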;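 note: 0% = DMSO-only wells and 100% = 3 µM delta7-dafachronic acid wells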
SMARCA2 act conf: SMARCA2 activation, confirmation screen; MG213 cells, MMTV-luciferase with dexamethasone, luminescence, overnight; MG213 cells expressing E1A, Rb sequestered; DMSO wells 0%, reference activator 100%; shares compounds with SMARCA2 activ; actives 30% (n = 3,500); AID 652260; activation, % at 9.1 µM;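 active = activation above its plate's cutoff, the mean activation of tested wells plus 3 SD, cut at about 7.9% in these data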
VP16 Luc act: GAL4-VP16 reporter activation counter-screen | HEK293 GAL4-VP16 pG5luc reporter, luciferase luminescence; scaled: DMSO wells 0%, SAHA wells 100% | activation, % at 9.1 µM | AID 686939 | shares compounds with SMARCA2 activ | actives 41% (n = 3,500);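 active = activation above the solvent-only control well mean plus 3 SD, averaged across control plates, cut at about 5.2% in these data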
Active calls of the source: *; nt = no result shown.

SMILES | hcDAF12 agonist | DAX1 StAR inh | SMARCA2 activ | hgDAF12 agonist | ssDAF12 agonist | SMARCA2 act conf | VP16 Luc act
O=C(CN1C(=O)CSC1=O)Nc1ccccc1N1CCOCC1 | 3 | 0 | 9.8* | 0 | 0 | -2 | 0
COc1cccc(C(=O)NCCC2=CCCCC2)c1 | 4 | 3 | 12* | 12* | 0 | 8 | 18*
O=C(Nc1ccc2c(c1)OCO2)c1ccc2sc([C@@H]3O[C@H](CO)[C@@H](O)[C@H]3O)nc2c1 | 0 | 1 | 3 | 3 | -1 | nt | nt
O=C(NCCc1ccc(F)cc1)c1coc(=O)c(Br)c1 | -1 | 0 | 27* | 0 | -1 | -8 | 4
Cc1ccc(C(=O)NCCc2nc3ccccc3[nH]2)cc1[N+](=O)[O-] | 0 | -1 | 8.6* | -1 | -1 | -3 | -1
CCOC(=O)Cc1c(C)nc2c(-c3ccccc3)c(C)nn2c1C | -2 | 0 | 12* | -1 | -1 | 2 | 1
COc1ccc(-n2c(SCC3CNC(=O)O3)nnc2-c2ccc(Cl)cc2)cc1 (stereo unspecified) | -1 | 0 | 12* | -1 | -2 | 1 | -2
O=C1NC(=S)N/C1=C/c1cc2c(cc1[N+](=O)[O-])OCO2 | -1 | -1 | 11* | -3 | -1 | 2 | 3
Cc1cccc(C)c1Nc1nnc(SCC(=O)NCc2cccs2)s1 | 0 | 0 | -3 | 2 | -1 | nt | nt
O=C1NC[C@H](CCCCN2C[C@H](Cc3ccc(O)cc3)N(Cc3ccccc3)C(=O)C2=O)N(Cc2ccccc2)C1=O | -2 | 0 | 0 | -2 | -1 | nt | nt
O=[N+]([O-])c1ccccc1N/N=C\c1ccccc1F | 4 | 1 | 9.1* | 2 | 0 | 8.9* | 14*
O=C(CSC1CCc2ccccc21)NN=Cc1ccco1 (stereo unspecified) | 1 | -1 | 7 | 4 | 0 | nt | nt
Cc1cc(C(=O)N2CCC2(C)C(=O)NS(=O)(=O)c2cccc(Cl)c2)nn1C (stereo unspecified) | 0 | 0 | 8.1* | 1 | -1 | 3 | 0
CCOC(=O)C1CCN(C(=O)Cn2cnc3sc(C)c(S(=O)(=O)N4CCC(C)CC4)c3c2=O)CC1 | -1 | 0 | 8.1* | -2 | -1 | -2 | -1
O=C(CCSCc1ccccc1F)N1CCN(c2ccccn2)CC1 | 0 | 1 | 12* | 4 | 0 | 6 | 5.7*
CCOc1cccc(C=Nc2cc(C)cc(C)c2O)c1O | 1 | 0 | 12* | 0 | -2 | 6 | 2
CCCCNC(=O)c1cccc(NC(=O)C(=O)c2ccccc2NC(C)=O)c1 | -2 | 0 | -2 | -1 | -1 | nt | nt
O=C(c1cc(Br)cc(Br)c1)N1CCC(Oc2cccnc2)CC1 | -1 | 0 | 0 | -4 | -1 | nt | nt
O=C(CSc1ncn[nH]1)c1ccc2c(c1)OCO2 | 0 | 0 | 8.6* | -2 | -1 | 1 | 1
Cn1c2ccccc2c(=O)c2ccc(C#Cc3ccccn3)cc21 | -1 | 0 | 2 | 0 | -1 | nt | nt
Cc1ccc(C(=O)/C=C2\NCCNC2=O)cc1 | 3 | 3.8* | 12* | 13* | 0 | 12* | 15*
COc1ccc(/C=C/c2noc(-c3ccccc3O)n2)cc1 | 5 | 1 | 8.6* | 6 | 0 | 7 | 7.0*
COc1cc(F)ccc1-c1csc(C(NC(C)=O)c2cccc(F)c2)n1 (stereo unspecified) | 0 | 4.2* | 10* | 2 | -1 | 2 | 1
O=C(Nc1ncccn1)c1cccc(Cl)c1 | 5 | 0 | -4 | -1 | 1 | nt | nt
CC(=O)NNc1nc2ccccc2s1 | 3 | 0 | 0 | 0 | 0 | nt | nt
SMILES | hcDAF12 agonist | DAX1 StAR inh | SMARCA2 activ | hgDAF12 agonist | ssDAF12 agonist | SMARCA2 act conf | VP16 Luc act
Cc1ccsc1C(=O)OCC(=O)NCCC1=CCCCC1 | 3 | 1 | 8.4* | 4 | -1 | 9.7* | 5
CC(C)CSC1=NSC2=NC(=O)/C(=C\c3cccs3)C(=N)N12 | 2 | 1 | 9.5* | 4 | 0 | -3 | 5.3*
O=C(c1cc2c(c(-c3cccc(-c4ccncc4)c3)n1)[C@@H](CCO)N(C(=O)c1ccc3c(c1)OCO3)C2)N1CCOCC1 | 3 | 3.7* | 8.1* | 8 | 0 | 9.2* | 0
CCc1ccc(C(=O)O)cc1 | -1 | 0 | -3 | -1 | -2 | nt | nt
O=c1c2ccccc2nc2c3ccccc3c(NCc3ccco3)nn12 | 2 | 0 | 13* | 1 | 0 | 10* | 1
Clc1ccc(CSc2nnc(-c3cccs3)o2)cc1Cl | 0 | -1 | 4 | 0 | -2 | nt | nt
CSc1nc2c([nH]1)c(=S)n(C)c(=O)n2C | -1 | 0 | 8.4* | 0 | -1 | 9.0* | 1
CCN1C(=O)N2C[C@H]3CON(C)[C@H]3C[C@H]2c2ccccc21 | -1 | 1 | -4 | -4 | -1 | nt | nt
O=C(Nc1ccc2c(c1)OCO2)Nc1ccc(Br)cn1 | 2 | 2 | 1 | 8 | -1 | nt | nt
C/C(=N\Nc1cccc([N+](=O)[O-])c1)c1ccccc1O | 0 | -1 | 12* | 10 | -1 | 6 | 5
CCOC(=O)c1[nH]c2ccccc2c1N=CN(C)C | 5 | 0 | -1 | 2 | -1 | nt | nt
O=C(Cn1cncn1)c1ccc(Cl)cc1 | -1 | 0 | -1 | -2 | -1 | nt | nt
Cn1cccc1/C=N/N1CCN(Cc2ccccc2)CC1 | 0 | 0 | 16* | 3 | -1 | 1 | 1
O[C@H](COc1ccc(Cl)cc1)CN1CCC(C(O)(c2ccccc2)c2ccccc2)CC1 | 1 | 0 | -5 | 0 | -1 | nt | nt
Cc1nc(N2CCN(C(=O)C3CC3)CC2)c2c3c(sc2n1)CC(C)CC3 (stereo unspecified) | -3 | nt | nt | -5 | -2 | nt | nt
O=C(C1CCCN1S(=O)(=O)c1ccc(Cl)s1)N1CCc2ccccc2C1 (stereo unspecified) | -2 | 0 | -4 | -1 | -1 | nt | nt
O=C(/C=C/Nc1ccc(F)cc1F)c1ccc(Br)cc1 | 4 | 1 | 2 | 6 | -1 | nt | nt

From PubChem BioAssay
